Several values for one entry are separate records, joined by “and”; a condition that tells them apart may be missing. Identical values can stand only once. Results filed as inconclusive are left out. A call without a number means that no potency is given here. Activity calls are given as the source filed them. Calls come from the whole dose curve.
assay: qHTS assay to identify small molecule agonists of the NFkB signaling pathway - cell viability counter screen (AID 1159515); details: NFkB-bla ME-180 viability, CellTiter-Glo luminescence, 5 h; series mostly up to 61 µM; activity, negative = cytotoxic: at the top concentration; note: nearly all actives have a fitted effect of over 55% in size
Text: National Center for Advancing Translational Sciences [NCATS]
NIH Chemical Genomics Center [NCGC]
U.S. Environmental Protection Agency [EPA]
National Institutes of Environmental Health Sciences [NIEHS]
National Toxicology Program [NTP]
U.S. Food and Drug Administration [FDA]
Transcription factors and their stimulated target gene expression play pivotal roles across many cellular processes including responses to environmental stimuli. Proper regulation of associated pathways is critical to maintain cell health and function. Constitutive activation of transcription factor pathways has been implicated in tumors as it may block cellular functions such as apoptosis and lead to invasion and metastasis. One important transcription factor that stimulates gene expression in response to cytokines, UV radiation, and other stimuli is nuclear factor-kappa B (NFkB). To measure activation of the NFkB pathway, the CellSensor NFkB-bla ME-180 cell line (Life Technologies, Carlsbad, CA) that stably expresses beta-lactamase reporter gene under the regulation of a NF-kB response element was used. This assay allows measurement of the NFkB pathway activity induced by compounds in a ME-180 cell line. This system quantitates NF-kB activity using a FRET-based assay system where beta-lactamase expression disrupts FRET, allowing for fluorescent measurement of activity. This cell line has been used to screen the Tox21 10K compound library and to identify compounds that induce the NFkB pathway activity. The cytotoxicity of the Tox21 compound library against the NFkB-bla ME-180 cell line was tested in parallel by measuring cell viability using the CellTiter-Glo assay in the same wells.
Tox21 Assay Protocol Summary:
NFkB-bla ME-180 cells were dispensed at 2,000 cells/6 uL of assay medium per well into black wall/clear-bottom 1536-well plates using a Multidrop Combi (ThermoFisher Scientific, Waltham, MA) dispenser. After the assay plates were incubated at 37 C and 5% CO2 for an overnight, 23 nL of compounds dissolved in DMSO, positive controls or DMSO only was transferred to the assay plate by a Pintool station (Kalypsys, San Diego, CA). The assay plates were incubated at 37 C and 5% CO2 for 5 hr. One uL of LiveBLAzer B/G FRET substrate (Life Technologies) was added using a Flying Reagent Dispenser (Aurora Discovery, San Diego, CA) and the plates were incubated at room temperature for 1.5 hr. Fluorescence intensity (405 nm excitation, 460 nm and 530 nm emissions) was measured using an Envision plate reader (PerkinElmer, Shelton, CT). For cytotoxicity, 3 ul/well of CellTiter-Glo reagent was added into the assay plates using an FRD. After 30 min incubation at room temperature, the luminescence intensity was measured using a ViewLux plate reader (PerkinElmer).
Potency is the fitted concentration of half-maximal effect.

Row | SMILES | Potency | activity, negative = cytotoxic
1 | N#CC(Br)Br | inactive | 
2 | C#CCOS(=O)OC1CCCCC1Oc1ccc(C(C)(C)C)cc1 (stereo not given) | inactive | 
3 | O=C(Nc1ccc(Br)cc1)c1cc(Br)cc(Br)c1O | 13.8 µM (active) and 49 µM (active) | 
4 | CCOCN(C(=O)CCl)c1c(C)cccc1CC | inactive | 
5 | Nc1ccc(-c2ccccc2)cc1 |  | 6.15% (inactive)
6 | CCOc1cc(Oc2ccc(C(F)(F)F)cc2Cl)ccc1[N+](=O)[O-] | inactive | 
7 | CCCCN(CCCC)N=O | inactive | 
8 | c1nc[nH]n1 | inactive | 
9 | Nc1cccnc1 |  | -1.31% (inactive)
10 | CCCCCc1cc(O)cc(O)c1 | inactive | 
11 | Brc1ccc(Oc2cc(Br)c(Br)cc2Br)c(Br)c1 | inactive | 
12 | Oc1c(Cl)c(Cl)c(Cl)c(Cl)c1Cl |  | 4.02% (inactive)
13 | c1ccc(-c2cccc(-c3ccccc3)c2)cc1 | inactive | 
14 | c1ccc(P(c2ccccc2)c2ccccc2)cc1 | inactive | 
15 | O=c1oc2ccccc2c(O)c1C(CC(O)c1ccc(-c2ccc(Br)cc2)cc1)c1ccccc1 (stereo not given) | inactive | 
16 | S=C1NCCN1 | inactive | 
17 | CCC(C)c1ccc(O)cc1 (stereo not given) | inactive | 
18 | CCCCCCCCCCCOC(=O)c1ccccc1C(=O)OCCCCCCCCCCC | inactive | 
19 | CNC(=O)N(C)c1nnc(C(C)(C)C)s1 | inactive | 
20 | NCc1cccnc1 |  | -1.19% (inactive)

Row | SMILES | Potency | activity, negative = cytotoxic
21 | CN(C)C(=O)Nc1ccc(Cl)cc1 | inactive | 
22 | CC(C)=CC1C(C(=O)OCc2coc(Cc3ccccc3)c2)C1(C)C (stereo not given) | inactive | 
23 | CCC(C)(C)c1ccc(O)cc1 | inactive | 
24 | CNC(=O)Oc1cccc2c1OC(C)(C)O2 |  | -2.78% [at 78.8 µM] (inactive)
25 | COP(=S)(OC)Oc1cc(Cl)c(Cl)cc1Cl |  | 3.61% (inactive)
26 | O=[N+]([O-])c1c(Cl)c(Cl)c(Cl)c(Cl)c1Cl | inactive | 
27 | C[C@]12CCC(=O)C[C@@H]1CC[C@@H]1[C@@H]2CC[C@]2(C)[C@@H](O)CC[C@@H]12 | inactive | 
28 | O=S(=O)(Oc1ccc(Cl)cc1)c1ccc(Cl)cc1 | inactive | 
29 | Nn1cnnc1 |  | 4.57% (inactive)
30 | COc1ccc(C=O)cc1 | inactive | 
31 | N[C@@H](Cc1ccc(N(CCCl)CCCl)cc1)C(=O)O |  | -6.75% (inactive)
32 | O=[N+]([O-])c1cccc2ccccc12 |  | 2.47% (inactive)
33 | O=Cc1ccco1 | inactive | 
34 | Nc1ccc(Cl)cc1N | inactive | 
35 | CCN(CC)C(=O)/C(Cl)=C(\C)OP(=O)(OC)OC | inactive | 
36 | CCN(N=O)C(N)=O | inactive | 
37 | CCN(CC)N=O | inactive | 
38 | C1=Cc2cccc3cccc1c23 | inactive | 
39 | CCc1cccc(CC)c1N(COC)C(=O)CCl | inactive | 
40 | C=CCc1ccc2c(c1)OCO2 |  | 5.96% (inactive)

— PubChem BioAssay (Tox21)
